From PubChem BioAssay (NCATS) come the findings set out here.

Results filed as inconclusive are left out. A number with no mark means an inactive call. Activity calls are given as the source filed them. Calls follow the shape of the dose curve; as a rule, active = well fitted curve in the direction sought with a large enough effect in the repeat runs; inconclusive = weak or mixed curves; inactive = no such curve, though single readings can be large; an effect the other way counts as inactive or inconclusive.

The first assay is described as follows: qHTS assay for small molecule agonists of the antioxidant response element (ARE) signaling pathway measured by Nrf2-dependant transcriptional activity (AID 720636). Also: % of control where 0% means no effect. The note with it: ARE-luc HepG2, Nrf2 luciferase reporter, 16 h; series mostly up to 92.4 µM; activation: at the top concentration. An outline of the steps: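 ONE-Glo luminescence, read 30 min after reagent addition at room temperature, reflected ARE reporter activity in HepG2 cells that had been incubated with compound for 16 hr at 37 C in 1% dialyzed FBS.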
A general note: In qHTS, concentration-response curves come from the screen itself.
Regarding `Cc1c(N(C)C)c(=O)n(-c2ccccc2)n1C`, the result was inactive.
Take `CCCCCC(N)=O`: the “activation” value was -0.612%.
Consider `O=C(O)CCCCC1CCSS1` (stereo not given), for which the result was inactive.
Take `CCCCCCCC(=O)OCC(COC(=O)CCCCCCC)OC(=O)CCCCCCC`: the “activation” value is -0.676%.
Regarding `CCCC(O)C(CC)CO` (stereo not given), the “activation” value was -0.259%.
With `O=C1C(c2[nH]c3ccccc3c2O)=Nc2ccccc21`, the “activation” value is 3.89%.
The same measure, in the same setting: as for `Cc1cccc(Nc2ccccc2C(=O)O)c1C`, the figure is 1.6%.
`CC(=O)OCC(COC(C)=O)OC(C)=O`: the compound was called inactive.
For `FC(F)(F)C(Cl)Br` (stereo not given), the “activation” value is -0.735%.
Regarding `O=C(OOC(=O)c1ccccc1)c1ccccc1`, the “activation” value is -0.54%.
`C=CCNC(N)=S`: the “activation” value was -0.967%.
On to `CC[N+](CC)(CC(=O)Nc1c(C)cccc1C)Cc1ccccc1`, for which the “activation” value is 0.485%.
Consider `CCN(CC)C(=O)c1cccc(C)c1`, for which the compound was called inactive.
Take `Cc1cc(C)nc(NS(=O)(=O)c2ccc(N)cc2)n1`: the compound was classed as inactive.
In the case of `O=C(c1ccccc1)C(O)c1ccccc1` (stereo not given), the result was inactive.
For `COc1ccc(O)cc1`, the “activation” value was -0.301%.
Take `Cc1c(C(=O)NCCO)[n+](=O)c2ccccc2n1[O-]`: the “activation” value is 0.417%.
As for `CC(=O)Nc1cccc(O)c1`, the “activation” value is -1.26%.
Take `CC(=O)Nc1ccccc1`: the “activation” value is -0.483%.
Consider `OC[C@@H](O)[C@@H](O)[C@H](O)[C@H](O)CO`, for which the “activation” value was 0.755%.
In the case of `Cc1ccc(C(C)C)c(O)c1`, the “activation” value is -0.154%.
In the case of `CC(C)=CCC/C(C)=C/CO`, the “activation” value is -0.551%.
With `CC1CC(OC(=O)c2ccccc2O)CC(C)(C)C1` (stereo not given), the “activation” value is -0.174%.
Same read-out and setting: the same measure for `Cc1cc(O)cc(C)c1Cl`: 0.951%; for `CC(=O)Nc1ccc(C(=O)O)cc1`: -1.03%; for `CC(=O)NS(=O)(=O)c1ccc(N)cc1`: -1.32%.
On to `CCCCCCCCCCCCCCCCCCO`, for which the “activation” value was -0.123%.
On to `Nc1ccc(S(=O)(=O)c2ccc(N)cc2)cc1`, for which the compound was called inactive.
As for `Cc1cc(=O)[nH]c(=S)[nH]1`, the “activation” value is 1.37%.

The next assay can be described thus: qHTS assay for small molecule antagonists of the retinoid-related orphan receptor gamma (ROR-gamma) signaling pathway - cell viability counter screen (AID 720652).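 Also: CHO reporter cells with doxycycline-induced ROR-gamma expression; compound exposure lasted 16 hr before ATP read; % is scaled to controls: 0 for no effect and ±100 for the full control effect.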 The conditions noted are these: RORgamma reporter cell line viability counter screen; series mostly up to 92.2 µM; activity change, negative = cytotoxicity: at the top concentration. An outline of the steps:
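Counter screen in CHO cells carrying TET-inducible ROR-gamma and an ROR response element-luciferase reporter; cells plated 5 hr, compound pinned, doxycycline added, then 16 hr at 37 C. Viability read as intracellular ATP by CellTiter-Glo luminescence.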
In the case of `Cc1c(N(C)C)c(=O)n(-c2ccccc2)n1C`, the “activity change, negative = cytotoxicity” value is 1.78%.
For the compound `CCCCCC(N)=O`, the “activity change, negative = cytotoxicity” value is -3.84%.
The same measure, in the same setting: as for `CCCCOC(=O)c1ccc(N)cc1`, the figure is -4.47%; as for `CCCCCCCC(=O)OCC(COC(=O)CCCCCCC)OC(=O)CCCCCCC`, 9.52%; as for `CCCC(O)C(CC)CO` (stereo not given), 15%.
For the compound `O=C1C(c2[nH]c3ccccc3c2O)=Nc2ccccc21`, the “activity change, negative = cytotoxicity” value was 6.15%.
In the case of `CC(=O)OCC(COC(C)=O)OC(C)=O`, the “activity change, negative = cytotoxicity” value is 0.794%.
With `FC(F)(F)C(Cl)Br` (stereo not given), the “activity change, negative = cytotoxicity” value was 6.37%.
In the case of `C=CCNC(N)=S`, the “activity change, negative = cytotoxicity” value is -0.396%.
For the compound `CCN(CC)C(=O)c1cccc(C)c1`, the “activity change, negative = cytotoxicity” value was 2.85%.
Still for that read-out and setting: the same measure for `Cc1cc(C)nc(NS(=O)(=O)c2ccc(N)cc2)n1`: 6.55%; for `O=C(c1ccccc1)C(O)c1ccccc1` (stereo not given): -12.9%.
In the case of `O=C1c2cccc(O)c2C(=O)c2c(O)cccc21`, the “activity change, negative = cytotoxicity” value was -10.4%.
As for `COc1ccc(O)cc1`, the “activity change, negative = cytotoxicity” value was 1.78%.
`CC(=O)Nc1cccc(O)c1`: the “activity change, negative = cytotoxicity” value was 6.98%.
On to `CC(=O)Nc1ccccc1`, for which the “activity change, negative = cytotoxicity” value was -11%.
Turning to `CC1CC(OC(=O)c2ccccc2O)CC(C)(C)C1` (stereo not given), the “activity change, negative = cytotoxicity” value is -11%.
Same read-out and setting: as for `CC(=O)Nc1ccc(C(=O)O)cc1`, the figure is -18.1%.
Turning to `CC(=O)NS(=O)(=O)c1ccc(N)cc1`, the “activity change, negative = cytotoxicity” value is 12.3%.
For `Nc1ccc(S(=O)(=O)c2ccc(N)cc2)cc1`, the “activity change, negative = cytotoxicity” value is 10.3%.
Still for that read-out and setting: as for `Cc1cc(=O)[nH]c(=S)[nH]1`, the figure is -1.99%.
